# “And” between values parts separate entries of the source, which are not always exact repeats. Identical values can stand only once. More than one record can exist for a structure, and the calls need not agree. The list shows a part of the results. Results filed as inconclusive are left out. The source made the active and inactive calls.
# Assays:
# [1] = inhibitors of TNFa-induced NFkB p65 translocation, primary screen, imaging, HUVEC, MLSMR starter and 10KST1 sets (AID 438;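 active = inhibition above 20% together with a positive visual image hit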;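 also: compound added about 3h40 before a 20 min TNFalpha stimulation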;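 as to inhibition: signal is the nuclear over cytoplasmic p65 intensity ratio per well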); conditions: HUVEC TNFa-induced p65 nuclear translocation; cell count: measured here: nuclei count (cytotoxicity indicator), at 2.08 µM unless noted; inhibition: at 2 µM, stronger effect = higher value unless noted
# [2] = reduction of polyQ htt aggregates in cells – imaging, exon1htt(103Q)mCFP cells, high-content imaging, primary screen (AID 483;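 active = visual image review flags a hit and inhibition of aggregation exceeds 20%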;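 also: compound exposure lasted 3 days before fixation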;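 as to nuclei count: percent of the per-plate median nuclei count of sample wells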); conditions: exon1htt(103Q)mCFP cell line, aggregate imaging, at 2 µM; inhibition of aggregation: stronger effect = higher value; nuclei count: measured here: cell count, toxicity
# [3] = endothelial E-selectin expression blockers – imaging, HUVEC, immunofluorescence, MLSMR starter and 10KST1 sets, primary screen (AID 487;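 active = visually confirmed hit in the image check and inhibition above 20%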;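 as to inhibition: signal is fraction of cell area covered by stained E-selectin grains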;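 as to nuclei count: 100% = median nuclei count of all wells on the same plate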); conditions: HUVEC TNFalpha-induced E-selectin immunofluorescence imaging, at 2 µM; inhibition: stronger effect = higher value; nuclei count: measured here: cell number, toxicity
# [4] = Primary imaging screen for DUSP6 inhibitors that restore phospho-Erk in transfected HeLa cells, chemical complementation (AID 609;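 active = compounds giving at least 50% inhibition in the cell-based MKP-3 phosphatase rescue imaging test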;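 as to inhibition: phospho-Erk level distribution per well compared with pooled transfected vehicle control wells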); conditions: HeLa MKP-3 transfected, phospho-Erk imaging KS statistic, at 10 µM
# [5] = molecular target: Dual specificity protein phosphatase 6 (Homo sapiens) (UniProt Q16828); assay: as above; conditions: HeLa MKP-3 transfected, phospho-Erk imaging KS statistic, at 10 µM, stronger effect = higher value
# [6] = molecular target: Voltage-gated potassium channel subunit beta-2 (Rattus norvegicus) (UniProt P62483); assay: inhibitors of rat Kvbeta2 reductase activity – biochemical, NADPH fluorescence, primary screen (AID 622;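 active = fluorescence slope higher than the sample average by over 3 SD, cut at about -0.22 in these data, passing the limit was not always enough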;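 also: slope of raw intensity against log time taken from 70 to 1610 s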); conditions: recombinant KvBeta, 4-cyanobenzaldehyde reduction, at 10 µM, stronger effect = higher value
# [7] = molecular target: Voltage-gated potassium channel subunit beta-2 (Rattus norvegicus) (UniProt P62483); assay: enhancers of rat Kvbeta2 NADPH turnover – biochemical, NADPH fluorescence, primary screen (AID 623;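 active = NADPH fluorescence slope more negative than the mean of all samples by about 3 SD, 99.7% confidence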;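 also: fluorescence intensity change per second fitted from 20 to 320 s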); conditions: Recombinant KvBeta, NADPH fluorescence decrease slope, 10 min; at 10 µM; stronger effect = lower value
# [8] = molecular target: Alpha-2C adrenergic receptor (Homo sapiens) (UniProt P18825); assay: compounds altering alpha2C-coupled GIRK flux – cell-based, HEK293 alpha2C/GIRK1/2, thallium flux, primary screen (AID 624;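 active = fluorescence slope after compound addition differing from the mean of all screened samples at 99.7% confidence, in either direction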;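 also: slope of fluorescence ratio to pre-addition baseline per second over 15 to 24 s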); conditions: thallium flux BTC fluorescence, at 10 µM, actives lie on both sides
# [9] = loss of swimming-algae plug formation – whole organism, Chlamydomonas reinhardtii, WT vs cilia-less mutant, absorbance, 96-well, primary screen (AID 463189); conditions: Chlamydomonas reinhardtii gravitaxis, OD600 absorbance, 2 days; at 10 µM; stronger effect = higher value;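 also: 0% = wild type cc124 cells in DMSO and 100% = ciliumless bld1 mutant cells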
# [10] = blockers of RIG-like receptor reporter activation – cell-based, Sendai virus stimulus, luciferase, 10K MLSCN set, TLR/RLR signaling modifier project, primary screen (AID 602276;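 active = inhibition at or above 50% at 10 µM; inactive = inhibition below 50%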;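 also: firefly luciferase from ISG56 promoter only with Renilla not read in this screen; 0% = Sendai virus plus DMSO and 100% = medium plus DMSO without virus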); conditions: HEK293 RL24 IRF3 luciferase reporter, at 10 µM, stronger effect = higher value
# [11] = TLR3 IRF3 reporter activation blockers – cell-based, poly I:C stimulus, luciferase, 10K MLSCN set, primary screen (AID 602277;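 active = inhibition of the reporter signal at or above 50%; inactive = inhibition below 50%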); conditions: HEK293-TLR3 RL24 IRF3 luciferase reporter, at 10 µM, stronger effect = higher value
# [12] = inhibitors of larval lipid processing in zebrafish, primary screen, whole organism, PED6 fluorescence, gall bladder and intestine (AID 686;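 active = a full or partial loss of lipid-probe fluorescence in the fish gall bladder, intestine or both, judged by eye; inactive = no fluorescence loss, or compound toxic to the fish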;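 also: larvae 5 to 7 days old with five fish per well; signal comes from phospholipase A2 cleavage of quenched PED6 carried via bile; overnight exposure to compound and PED6 before scoring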); conditions: Zebrafish larvae PED6 lipid processing, fluorescence scoring
# [13] = molecular target: Solute carrier family 12 member 5 (Homo sapiens) (UniProt Q9H2X9); assay: retest of KCC2 transport modulators without sodium – cell-based, HEK293 KCC2, thallium flux, secondary assay, confirmation (AID 1713;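 active = thallium flux slope above the same plate's solvent-only control mean plus 3 SD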); conditions: FluoZin2 fluorescence, at 10 µM, stronger effect = higher value
# PubChem AID 1714 = conditions: HEK293-KCC2 + bumetanide/ouabain, thallium flux FluoZin2; at 10 µM; stronger effect = higher value
# [14] = molecular target: Solute carrier family 12 member 5 (Homo sapiens) (UniProt Q9H2X9); assay: retest of KCC2 transport modulation, ouabain-free – cell-based, HEK293 KCC2, thallium flux, FluoZin2, secondary assay 2, confirmation (AID 1715;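 active = thallium flux slope more than 3 SD above or below the plate's solvent-only control mean, mostly below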;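 also: raw slope with 0.1% DMSO as baseline and bumetanide as block control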); conditions: HEK293-KCC2, thallium flux FluoZin2 fluorescence; at 10 µM; actives lie on both sides
# [15] = compound effects on native HEK Tl+ uptake – HEK cells, counterscreen 1, counter-screen for KCC2 modulator project, confirmation (AID 1716;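 active = thallium flux rate significantly above the same plate's solvent-only control wells, beyond their mean plus 3 SD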); conditions: HEK293 parental cells, thallium flux FluoZin2, ouabain; at 10 µM; baseline-ratio fluorescence slope, 10–20 s after thallium
# [16] = molecular target: Solute carrier family 12 member 5 (Homo sapiens) (UniProt Q9H2X9); assay: modulation of KCC2 thallium flux in HEK cells – cell-based, ouabain, retest, confirmation (AID 1717;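 active = thallium flux slope beyond 3 SD from same-plate DMSO control mean in most replicates, usually higher, sometimes lower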;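 also: slope of initial-normalized fluorescence between seconds 10 and 20 after thallium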); conditions: HEK293-KCC2, thallium flux FluoZin2 fluorescence, at 10 µM, bidirectional: low = inhibitor, high = activator
# [17] = native HEK Tl+ uptake effects, second counter-screen – HEK cells, counterscreen 2, counter-screen for KCC2 modulator project, confirmation (AID 1718;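 active = thallium flux slope above the same plate's solvent-control mean plus 3 SD in both duplicate wells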;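 also: run without ouabain in cells lacking the KCC2 cotransporter; slope of fluorescence scaled to its starting value between 10 and 20 s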); conditions: HEK293 parental, thallium flux FluoZin-2 fluorescence slope; at 10 µM
# [18] = measured here: cell density z-score
# [19] = measured here: nuclear c-Myc green intensity z-score
# [20] = measured here: nuclear pErk red intensity z-score, stronger effect = higher value
# Sequence of Voltage-gated potassium channel subunit beta-2 (Rattus norvegicus) (P62483 whole entry, looked up): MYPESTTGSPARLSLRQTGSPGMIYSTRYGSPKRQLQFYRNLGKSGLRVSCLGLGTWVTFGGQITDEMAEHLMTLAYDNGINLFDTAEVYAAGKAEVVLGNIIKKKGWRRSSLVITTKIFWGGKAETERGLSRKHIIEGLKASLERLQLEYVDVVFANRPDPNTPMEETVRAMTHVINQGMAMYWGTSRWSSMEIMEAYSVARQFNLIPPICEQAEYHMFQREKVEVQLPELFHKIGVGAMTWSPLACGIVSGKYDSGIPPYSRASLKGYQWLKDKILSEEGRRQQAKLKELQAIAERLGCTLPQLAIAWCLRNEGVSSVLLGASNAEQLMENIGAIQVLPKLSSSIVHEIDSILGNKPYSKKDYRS
# Sequence of Solute carrier family 12 member 5 (Homo sapiens) (Q9H2X9 whole entry, looked up): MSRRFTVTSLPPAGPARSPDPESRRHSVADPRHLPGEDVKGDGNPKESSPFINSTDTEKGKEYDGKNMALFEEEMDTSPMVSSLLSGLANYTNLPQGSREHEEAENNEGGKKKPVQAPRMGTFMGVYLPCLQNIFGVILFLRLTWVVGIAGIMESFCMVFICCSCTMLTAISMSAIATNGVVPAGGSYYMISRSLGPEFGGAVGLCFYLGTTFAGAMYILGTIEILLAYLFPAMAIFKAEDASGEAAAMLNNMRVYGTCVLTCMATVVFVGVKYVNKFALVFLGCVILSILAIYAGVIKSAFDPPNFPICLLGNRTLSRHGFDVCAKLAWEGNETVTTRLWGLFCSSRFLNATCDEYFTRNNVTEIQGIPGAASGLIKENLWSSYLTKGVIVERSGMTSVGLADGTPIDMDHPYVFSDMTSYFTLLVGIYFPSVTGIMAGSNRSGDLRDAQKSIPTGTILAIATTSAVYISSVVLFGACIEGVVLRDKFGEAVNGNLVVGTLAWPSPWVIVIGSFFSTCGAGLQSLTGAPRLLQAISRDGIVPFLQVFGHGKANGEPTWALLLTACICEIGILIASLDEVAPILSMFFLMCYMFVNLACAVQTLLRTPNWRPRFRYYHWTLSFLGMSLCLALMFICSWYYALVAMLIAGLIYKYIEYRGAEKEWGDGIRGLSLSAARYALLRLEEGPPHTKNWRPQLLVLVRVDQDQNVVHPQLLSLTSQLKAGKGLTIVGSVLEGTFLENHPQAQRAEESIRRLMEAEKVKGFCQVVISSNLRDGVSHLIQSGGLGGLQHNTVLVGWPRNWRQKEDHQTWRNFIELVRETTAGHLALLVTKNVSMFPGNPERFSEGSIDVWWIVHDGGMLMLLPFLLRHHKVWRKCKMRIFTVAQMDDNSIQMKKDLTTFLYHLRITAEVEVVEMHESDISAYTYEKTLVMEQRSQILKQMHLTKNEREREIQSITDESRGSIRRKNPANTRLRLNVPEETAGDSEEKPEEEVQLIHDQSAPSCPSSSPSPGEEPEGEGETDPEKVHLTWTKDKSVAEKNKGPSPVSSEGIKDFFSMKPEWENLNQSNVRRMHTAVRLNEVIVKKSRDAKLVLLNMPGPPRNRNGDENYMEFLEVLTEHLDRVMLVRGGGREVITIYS
# Sequence of Alpha-2C adrenergic receptor (Homo sapiens) (P18825 whole entry, looked up): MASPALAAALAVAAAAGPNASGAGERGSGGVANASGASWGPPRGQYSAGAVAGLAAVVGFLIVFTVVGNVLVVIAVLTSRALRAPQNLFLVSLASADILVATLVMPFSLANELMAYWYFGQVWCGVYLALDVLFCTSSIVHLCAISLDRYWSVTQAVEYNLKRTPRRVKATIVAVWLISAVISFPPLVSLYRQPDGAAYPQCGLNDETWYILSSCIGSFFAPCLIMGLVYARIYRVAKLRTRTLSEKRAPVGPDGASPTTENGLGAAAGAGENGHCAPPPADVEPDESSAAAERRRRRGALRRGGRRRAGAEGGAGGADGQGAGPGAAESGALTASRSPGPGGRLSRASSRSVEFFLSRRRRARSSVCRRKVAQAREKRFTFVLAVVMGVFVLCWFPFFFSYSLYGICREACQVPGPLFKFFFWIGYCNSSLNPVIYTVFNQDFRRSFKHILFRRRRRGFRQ
# Sequence of Dual specificity protein phosphatase 6 (Homo sapiens) (Q16828 whole entry, looked up): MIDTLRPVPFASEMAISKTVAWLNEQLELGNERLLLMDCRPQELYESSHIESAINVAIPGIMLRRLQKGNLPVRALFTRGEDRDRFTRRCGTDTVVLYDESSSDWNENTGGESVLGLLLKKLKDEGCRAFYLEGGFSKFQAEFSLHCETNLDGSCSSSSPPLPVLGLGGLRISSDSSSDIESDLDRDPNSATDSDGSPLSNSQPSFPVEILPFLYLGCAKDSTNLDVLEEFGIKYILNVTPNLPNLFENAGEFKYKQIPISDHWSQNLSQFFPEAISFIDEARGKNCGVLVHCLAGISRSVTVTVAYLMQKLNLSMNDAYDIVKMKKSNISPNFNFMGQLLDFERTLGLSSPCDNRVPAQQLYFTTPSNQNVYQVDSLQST
structure (smiles),measurement,setting,value
Cc1c2ccncc2c(C)c2c1[nH]c1ccccc12,cell count,[1],493
same,inhibition,[1],-11.8% (inactive)
same,inhibition of aggregation,[2],-178% (inactive)
same,nuclei count,[2],27.6%
same,inhibition,[3],-23% (inactive)
same,nuclei count,[3],100%
same,z-score,[4]; [18],-0.124
same,z-score,[4]; [19],0.964
same,z-score,[4]; [20],-1.2
same,inhibition,[5],38.9% (inactive)
same,fluorescence slope,[6],-0.464 (inactive)
same,NADPH fluorescence slope,[7],-5.8e-09 (inactive)
same,slope,[8],0.0129 (active)
same,inhibition,[9],11% (inactive) and 108% (active)
same,inhibition,[10],12.8% (inactive)
same,inhibition,[11],91.8% (active)
[N-]=[N+]=CC(=O)OC[C@H](N)C(=O)O,cell count,[1],594
same,inhibition,[1],-4% (inactive)
same,inhibition of aggregation,[2],-0.4% (inactive)
same,nuclei count,[2],104%
same,inhibition,[3],-25.7% (inactive)
same,nuclei count,[3],133%
same,z-score,[4]; [18],-0.1
same,z-score,[4]; [19],-0.513
same,z-score,[4]; [20],-0.992
same,inhibition,[5],25.1% (inactive)
same,fluorescence slope,[6],-0.53 (inactive)
same,NADPH fluorescence slope,[7],2.4e-05 (inactive)
same,slope,[8],0.00503 (inactive)
same,outcome,[12],inactive
same,inhibition,[9],-8.35% (inactive)
same,inhibition,[10],16.7% (inactive)
same,inhibition,[11],21.9% (inactive)
CN(C)[C@@H]1C(=O)C(C(N)=O)=C(O)[C@@]2(O)C(=O)C3=C(O)c4c(O)cccc4[C@@](C)(O)[C@H]3C[C@@H]12,cell count,[1],668
same,inhibition,[1],5.4% (inactive)
same,inhibition of aggregation,[2],72.1% (active)
same,nuclei count,[2],99.1%
same,inhibition,[3],-85.3% (inactive)
same,nuclei count,[3],113%
same,z-score,[4]; [18],-0.618
same,z-score,[4]; [19],-0.0358
same,z-score,[4]; [20],-1.49
same,inhibition,[5],21.2% (inactive)
same,fluorescence slope,[6],-0.433 (inactive)
same,NADPH fluorescence slope,[7],-5.8e-05 (inactive)
same,slope,[8],0.00553 (inactive)
same,outcome,[12],inactive
same,inhibition,[9],22.3% (inactive)
same,inhibition,[10],10.4% (inactive)
same,inhibition,[11],33.9% (inactive)
C#CCN(C)C(C)Cc1ccccc1 (centres undefined),cell count,[1],624
same,inhibition,[1],-1.1% (inactive)
same,inhibition of aggregation,[2],13.6% (inactive)
same,nuclei count,[2],96.7%
same,inhibition,[3],-90.1% (inactive)
same,nuclei count,[3],124%
same,z-score,[4]; [18],-0.521
same,z-score,[4]; [19],1.36
same,z-score,[4]; [20],0.296
same,inhibition,[5],8% (inactive)
same,fluorescence slope,[6],-0.447 (inactive)
same,NADPH fluorescence slope,[7],-7.1e-05 (inactive)
same,slope,[8],0.00486 (inactive)
same,outcome,[12],inactive
same,inhibition,[9],10.4% (inactive)
same,inhibition,[10],16.5% (inactive)
same,inhibition,[11],40.6% (inactive)
CC(C)[C@@]1(NC(=O)[C@@H]2C[C@@H]3c4cccc5[nH]cc(c45)C[C@H]3N(C)C2)O[C@@]2(O)[C@@H]3CCCN3C(=O)[C@H](Cc3ccccc3)N2C1=O,cell count,[1],640
same,inhibition,[1],11.1% (inactive)
same,inhibition of aggregation,[2],20.4% (inactive)
same,nuclei count,[2],90.4%
same,inhibition,[3],-79.8% (inactive)
same,nuclei count,[3],113%
same,z-score,[4]; [18],-0.842
same,z-score,[4]; [19],-0.876
same,z-score,[4]; [20],1.64
same,inhibition,[5],-0.828% (inactive)
same,fluorescence slope,[6],-0.47 (inactive)
same,NADPH fluorescence slope,[7],-3.7e-05 (inactive)
same,slope,[8],0.00471 (inactive)
same,inhibition,[9],-5.54% (inactive) and 15.7% (inactive)
same,inhibition,[10],3.2% (inactive)
same,inhibition,[11],36.1% (inactive)
COc1cc(-n2c(=S)[nH]c3ccc(C)cc3c2=O)c(Cl)cc1Cl,normalised thallium flux (F/F0 slope),[13],0.0155 (active)
same,normalized thallium flux,PubChem AID 1714,0.0563 (active)
same,normalized thallium flux,[14],0.0344 (inactive)
same,thallium flux rate (normalised fluorescence),[15],0.0674 (active)
same,"raw Tl+ flux slope (below DMSO = inhibition, above = activation)",[16],0.0437 (active)
same,thallium flux slope,[17],0.0196 (active)
